# Source: PubChem BioAssay (NCATS)
# Results filed as inconclusive are left out. A call without a number means that no potency is given here. Unmarked numbers belong to inactive results. Active and inactive are the calls of the source. Calls come from the whole dose curve; as a rule, active = well fitted curve in the direction sought with a large enough effect; inconclusive = small, poorly fitted or top-dose-only effect, or another doubt; inactive = no such curve, though single readings can be large; an effect the other way counts as inactive or inconclusive.
# Key:
# [1] = target: Cellular tumor antigen p53 (Homo sapiens) (UniProt P04637); assay: Primary qHTS for small molecule compounds that upregulate eGFP-tagged delta133p53alpha (in N-terminal) cells. (AID 2060322); settings: NCI-H358 eGFP-delta133p53alpha fluorescence, 24 h; activation: hits give high values; note: nearly all actives have a fitted effect of over 75% in size; note: potency is the fitted concentration of half-maximal effect
# Cellular tumor antigen p53 (Homo sapiens), sequence (P04637 whole entry, looked up): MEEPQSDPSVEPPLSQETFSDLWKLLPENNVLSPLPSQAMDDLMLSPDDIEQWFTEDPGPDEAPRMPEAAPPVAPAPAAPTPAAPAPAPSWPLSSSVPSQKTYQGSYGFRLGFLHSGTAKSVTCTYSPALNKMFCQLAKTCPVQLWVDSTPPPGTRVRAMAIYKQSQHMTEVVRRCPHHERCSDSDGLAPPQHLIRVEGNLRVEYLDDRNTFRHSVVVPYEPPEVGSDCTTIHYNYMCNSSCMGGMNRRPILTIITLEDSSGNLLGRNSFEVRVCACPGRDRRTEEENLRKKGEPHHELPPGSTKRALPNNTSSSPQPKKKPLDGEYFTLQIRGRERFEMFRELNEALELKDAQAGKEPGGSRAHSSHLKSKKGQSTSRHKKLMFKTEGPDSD
# Outline: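 NCI-H358 cells pre-induced 24 h with 10 ng/ml doxycycline to express N-terminal eGFP-delta133p53alpha, then dosed 24 h at 37C without doxycycline; fixed, Hoechst-stained, GFP intensity by laser scanning cytometry, normalized to DMSO (0%) and 57.5 uM 5-azacytidine (100%).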
# [2] = target: Aldehyde dehydrogenase, mitochondrial (Homo sapiens) (UniProt P05091); assay: qHTS for Inhibitors of the Aldehyde Dehydrogenase Family (ALDH2) Primary screen (AID 2061308); settings: ALDH2 enzyme inhibition qHTS, 1536-well; series mostly up to 56 µM; note: nearly all actives have a fitted effect of over 55% in size
# [3] = target: Retinaldehyde dehydrogenase 3 (Homo sapiens) (UniProt P47895); assay: qHTS for Inhibitors of the Aldehyde Dehydrogenase Family (ALDH1A3) Primary screen (AID 2061315); settings: ALDH inhibition qHTS; series mostly up to 56 µM
SMILES,activation [1],Potency [2],Potency [3],Potency [1]
CC(=O)OC1C(=O)C2C3OCC4=C3[C@@](C)(CC[C@@H]4O)CC[C@]2(C)[C@H]1C(C)C (some centres undefined),-14.5%,inactive,inactive,
C/C=C/c1cc(OC)c2c(c1)[C@@H](C)[C@@H](c1ccc(O)c(OC)c1)O2,-16%,inactive,inactive,
COC12CC3C(C(C)C1=CC(=O)O2)C(O)C(OC(C)=O)C1C(C)(C)C(OC(C)=O)CCC31C (centres undefined),-3.05%,inactive,inactive,
C=CC1(C)C=C2C(O)CC3C(C)(C(=O)O)CCCC3(C)C2CC1 (centres undefined),8.04%,inactive,inactive,
C=C1C(=O)OC2/C=C(\C)CC3C=C(CC/C=C(\C)CCC12)C(=O)O3 (centres undefined),,inactive,inactive,6.59 µM (active)
C=CC1C(O[C@@H]2O[C@H](CO)[C@@H](O)[C@H](O)[C@H]2O)OC=C(C(=O)OC)C1CC(=O)O (some centres undefined),23.2%,inactive,inactive,
CC1(C)CCCC2(C)C(CO)C3CCC2C31 (centres undefined),24.1%,inactive,inactive,
C=C1C(=O)O[C@@H]2C[C@H](C)[C@@]3(O)C=C(C(C)=O)[C@]4(CC3C[C@H]12)C(=O)O[C@H]1C[C@@H](C)C(CCC(C)=O)=CC[C@H]14 (some centres undefined),4.46%,inactive,inactive,
C=CCc1ccc(O[C@@H]2O[C@H](CO)[C@@H](O)[C@H](O)[C@H]2O)c(OC)c1,-19.6%,inactive,inactive,
CC(=O)O[C@H]1C[C@@H]2[C@]3(CC[C@]4(C)[C@@H](C5(C)CCC(C(C)(C)O)O5)[C@@H](O)C[C@@]24C)C[C@@]32CC[C@H](O[C@@H]3OC[C@@H](O)[C@H](O)[C@H]3O)C(C)(C)[C@H]12 (some centres undefined),-4.46%,inactive,inactive,
C=CC(C)(O)CCC1C(C)(O)CCC2C(C)(C)CCCC21C (centres undefined),9.82%,inactive,inactive,
CC(O)(CC(=O)O)CC(=O)OCc1ccc(O[C@@H]2O[C@H](CO)[C@@H](O)[C@H](O)[C@H]2O)cc1 (some centres undefined),-13.7%,inactive,inactive,
CC1(C)CCC[C@@]2(C)[C@H]1[C@H](O)C=C(CO)[C@]2(O)CO,-1.53%,inactive,inactive,
CC(=O)C1=CCC2C3CCC4CC(O[C@@H]5O[C@H](CO)[C@@H](O[C@@H]6O[C@@H](C)[C@H](O)[C@@H](O)[C@H]6O)[C@H](O)[C@H]5O[C@@H]5O[C@H](CO)[C@@H](O)[C@H](O)[C@H]5O)CCC4(C)C3CCC12C (some centres undefined),-10.7%,inactive,inactive,
O=C1N(CC2CCCCN2)CCN1c1ccccc1 (centres undefined),5.73%,inactive,inactive,
CC(C)=CCC/C(C)=C/Cc1ccc(O)c(C2OC(=O)c3cc(C(=O)O)cc(O)c32)c1O (centres undefined),-1.53%,inactive,inactive,
CC(C)[C@H]1CCC(CO)=C[C@@H]1/C=C(\CO)C(=O)O,-15.3%,inactive,inactive,
CC(C)=CCC[C@@](C)(O)[C@H]1CC[C@]2(C)[C@@H]1[C@H](O)CC1[C@@]3(C)CC[C@H](O[C@@H]4O[C@H](CO)[C@@H](O)[C@H](O)[C@H]4O[C@@H]4O[C@H](CO)[C@@H](O)[C@H](O)[C@H]4O)C(C)(C)[C@@H]3CC[C@]12C (some centres undefined),-17.6%,inactive,inactive,
CCOC(=O)C1=Cc2ccc(C(F)(F)C(F)(F)F)cc2N=C(N)C1,-1.79%,inactive,inactive,
CC1OC(OC2CCC3(C)C(CCC4(C)C3CC=C3C5CC(C)(C)CCC5(C(=O)OC5OC(CO)C(O)C(O)C5O)CCC34C(=O)O)C2(C)C)C(O)C(O)C1O (centres undefined),0.763%,inactive,inactive,
C=CCc1ccc(O[C@@H]2O[C@H](CO[C@@H]3O[C@@H](C)[C@H](O)[C@@H](O)[C@H]3O)[C@@H](O)[C@H](O)[C@H]2O)cc1,3.57%,inactive,inactive,
COc1ccc(C(OC2OC(CO)C(O)C(O)C2O)C(C)O)cc1 (centres undefined),9.82%,inactive,inactive,
CC(CCC1(O)OC2CC3C4CC=C5C[C@@H](O[C@@H]6O[C@H](CO)[C@@H](O[C@@H]7O[C@@H](C)[C@H](O)[C@@H](O)[C@H]7O)[C@H](O)[C@H]6O[C@@H]6O[C@@H](C)[C@H](O)[C@@H](O)[C@H]6O)CC[C@]5(C)C4CC[C@]3(C)[C@@]2(O)[C@@H]1C)CO[C@@H]1O[C@H](CO)[C@@H](O)[C@H](O)[C@H]1O (some centres undefined),-8.04%,inactive,inactive,
